In all, about 8,300 sequences were measured (“log2 fold change of degron read counts, EGFP-low vs EGFP+ sorted cells (limma voom), compound-induced degradation”: median about -1.1, highest 2% from about 3.2 on). What follows is part of a selection rich in the highest values, with near analogues and random picks from the rest.
Molecular target: T1, CRBN, Q96SW2
T1 chain: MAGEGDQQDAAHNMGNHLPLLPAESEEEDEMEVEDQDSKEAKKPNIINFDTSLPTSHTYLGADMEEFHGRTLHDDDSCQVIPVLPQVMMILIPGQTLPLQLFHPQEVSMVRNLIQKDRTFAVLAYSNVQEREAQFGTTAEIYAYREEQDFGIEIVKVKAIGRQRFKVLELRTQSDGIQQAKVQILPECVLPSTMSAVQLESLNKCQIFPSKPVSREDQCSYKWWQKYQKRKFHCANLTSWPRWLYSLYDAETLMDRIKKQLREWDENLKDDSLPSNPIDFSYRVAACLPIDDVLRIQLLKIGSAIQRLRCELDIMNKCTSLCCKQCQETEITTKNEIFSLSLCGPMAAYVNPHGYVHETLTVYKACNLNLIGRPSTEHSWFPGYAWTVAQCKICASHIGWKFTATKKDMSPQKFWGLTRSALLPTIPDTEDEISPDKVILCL
Experiment: log2 fold change of degron read counts, EGFP-low vs EGFP+ sorted cells (limma voom), compound-induced degradation; higher = more compound-induced degradation of the degron-EGFP fusion; degrons are variants of IKZF1/3 zinc finger 2; compound dose not given here
Settings: Jurkat, 18 h

[1] = compound: compound 19 (5-tert-butyl-thalidomide)
[2] = compound: compound 22 (5-morpholino-thalidomide)
[3] = compound: compound 33 (diphenyl IMiD analogue)
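Also: pooled lentiviral library of zinc finger degron-EGFP fusions in mCherry-positive Jurkat cells, FACS-sorted after compound exposure, with degron abundance counted by next-generation sequencing.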

B1: 46L_47R_49E_50I_52G_53F_54I_55C_67L_, Q9UKT9 (peptide)
chain: LRCEICGFICTQKGNLLRHIKL
[1]
  log2 fold change of degron read counts: -0.547
[2]
  log2 fold change of degron read counts: -1.4
[3]
  log2 fold change of degron read counts: 0.271
compound: thalidomide
  log2 fold change of degron read counts: 0.795

B2: 46F_47V_49E_50I_52G_53R_54R_55F_67L_, Q9UKT9 (peptide)
chain: FVCEICGRRFTQKGNLLRHIKL
[1]
  log2 fold change of degron read counts: -1.38
[2]
  log2 fold change of degron read counts: -0.295
[3]
  log2 fold change of degron read counts: -0.924
compound: thalidomide
  log2 fold change of degron read counts: 1.44

B3: 46L_47W_49P_50I_52G_53F_54I_55C_67L_, Q9UKT9 (peptide)
chain: LWCPICGFICTQKGNLLRHIKL
[1]
  log2 fold change of degron read counts: 2.27
[2]
  log2 fold change of degron read counts: 2.7
[3]
  log2 fold change of degron read counts: 2.35
compound: thalidomide
  log2 fold change of degron read counts: 1.24

B4: 46F_47N_49E_50Q_52G_53A_54Q_55F_67L_, Q9UKT9 (peptide)
chain: FNCEQCGAQFTQKGNLLRHIKL
[1]
  log2 fold change of degron read counts: -1.51
[2]
  log2 fold change of degron read counts: -2.31
[3]
  log2 fold change of degron read counts: -2.13
compound: thalidomide
  log2 fold change of degron read counts: -2.22

B5: 46L_47T_49N_50Q_52G_53F_54M_55C_67L_, Q9UKT9 (peptide)
chain: LTCNQCGFMCTQKGNLLRHIKL
[1]
  log2 fold change of degron read counts: -2.05
[2]
  log2 fold change of degron read counts: -1.99
[3]
  log2 fold change of degron read counts: -2.04
compound: thalidomide
  log2 fold change of degron read counts: -1.23

B6: 46F_47F_49N_50Q_52G_53A_54K_55F_67L_, Q9UKT9 (peptide)
chain: FFCNQCGAKFTQKGNLLRHIKL
[1]
  log2 fold change of degron read counts: -0.805
[2]
  log2 fold change of degron read counts: -0.929
[3]
  log2 fold change of degron read counts: -1.59
compound: thalidomide
  log2 fold change of degron read counts: -1.91

B7: 46F_47D_49N_50V_52G_53A_54P_55F_67L_, Q9UKT9 (peptide)
chain: FDCNVCGAPFTQKGNLLRHIKL
[1]
  log2 fold change of degron read counts: -1.08
[2]
  log2 fold change of degron read counts: -1.02
[3]
  log2 fold change of degron read counts: -1.22
compound: thalidomide
  log2 fold change of degron read counts: -0.873

B8: 46L_47D_49E_50I_52G_53F_54R_55C_67L_, Q9UKT9 (peptide)
chain: LDCEICGFRCTQKGNLLRHIKL
[1]
  log2 fold change of degron read counts: 0.949
[2]
  log2 fold change of degron read counts: -0.499
[3]
  log2 fold change of degron read counts: -0.616
compound: thalidomide
  log2 fold change of degron read counts: 0.426

B9: 46L_47N_49E_50I_52G_53F_54R_55C_67L_, Q9UKT9 (peptide)
chain: LNCEICGFRCTQKGNLLRHIKL
[1]
  log2 fold change of degron read counts: 1.31
[2]
  log2 fold change of degron read counts: 0.0636
[3]
  log2 fold change of degron read counts: -0.877
compound: thalidomide
  log2 fold change of degron read counts: 0.378

B10: 46L_47Y_49E_50I_52G_53F_54R_55C_67L_, Q9UKT9 (peptide)
chain: LYCEICGFRCTQKGNLLRHIKL
[1]
  log2 fold change of degron read counts: 3.55
[2]
  log2 fold change of degron read counts: 3.9
[3]
  log2 fold change of degron read counts: 2.17
compound: thalidomide
  log2 fold change of degron read counts: 1.9

B11: 46L_47W_49E_50I_52G_53F_54R_55C_67L_, Q9UKT9 (peptide)
chain: LWCEICGFRCTQKGNLLRHIKL
[1]
  log2 fold change of degron read counts: 3.39
[2]
  log2 fold change of degron read counts: 3.5
[3]
  log2 fold change of degron read counts: 2.48
compound: thalidomide
  log2 fold change of degron read counts: 1.8

B12: 46L_47M_49E_50I_52G_53F_54R_55C_67L_, Q9UKT9 (peptide)
chain: LMCEICGFRCTQKGNLLRHIKL
[1]
  log2 fold change of degron read counts: 0.992
[2]
  log2 fold change of degron read counts: 0.81
[3]
  log2 fold change of degron read counts: 2.15
compound: thalidomide
  log2 fold change of degron read counts: 2.41

B13: 46L_47H_49E_50I_52G_53F_54R_55C_67L_, Q9UKT9 (peptide)
chain: LHCEICGFRCTQKGNLLRHIKL
[1]
  log2 fold change of degron read counts: 2.71
[2]
  log2 fold change of degron read counts: 2.4
[3]
  log2 fold change of degron read counts: 1.3
compound: thalidomide
  log2 fold change of degron read counts: 1.88

B14: 46L_47S_49E_50I_52G_53F_54R_55C_67L_, Q9UKT9 (peptide)
chain: LSCEICGFRCTQKGNLLRHIKL
[1]
  log2 fold change of degron read counts: 2.82
[2]
  log2 fold change of degron read counts: 2.76
[3]
  log2 fold change of degron read counts: 0.517
compound: thalidomide
  log2 fold change of degron read counts: 1.83

B15: 46L_47V_49E_50I_52G_53F_54R_55C_67L_, Q9UKT9 (peptide)
chain: LVCEICGFRCTQKGNLLRHIKL
[1]
  log2 fold change of degron read counts: 2.5
[2]
  log2 fold change of degron read counts: 2.55
[3]
  log2 fold change of degron read counts: 1.39
compound: thalidomide
  log2 fold change of degron read counts: 3.28

B16: 46L_47G_49E_50I_52G_53F_54R_55C_67L_, Q9UKT9 (peptide)
chain: LGCEICGFRCTQKGNLLRHIKL
[1]
  log2 fold change of degron read counts: 2.14
[2]
  log2 fold change of degron read counts: 1.52
[3]
  log2 fold change of degron read counts: -0.383
compound: thalidomide
  log2 fold change of degron read counts: 0.468

B17: 46L_47T_49E_50I_52G_53F_54R_55C_67L_, Q9UKT9 (peptide)
chain: LTCEICGFRCTQKGNLLRHIKL
[1]
  log2 fold change of degron read counts: 1.66
[2]
  log2 fold change of degron read counts: 2.1
[3]
  log2 fold change of degron read counts: 1.15
compound: thalidomide
  log2 fold change of degron read counts: 2.73

B18: 46L_47C_49E_50I_52G_53F_54R_55C_67L_, Q9UKT9 (peptide)
chain: LCCEICGFRCTQKGNLLRHIKL
[1]
  log2 fold change of degron read counts: 2.36
[2]
  log2 fold change of degron read counts: 2.33
[3]
  log2 fold change of degron read counts: 1.37
compound: thalidomide
  log2 fold change of degron read counts: 2.65

B19: 46L_47A_49E_50I_52G_53F_54R_55C_67L_, Q9UKT9 (peptide)
chain: LACEICGFRCTQKGNLLRHIKL
[1]
  log2 fold change of degron read counts: 3.5
[2]
  log2 fold change of degron read counts: 2.79
[3]
  log2 fold change of degron read counts: 0.159
compound: thalidomide
  log2 fold change of degron read counts: 1.41
